The list is not random: actives were taken first. Their share in the collection is about 5.9%.
GLP1R cytotox – cytotoxic in the GLP-1 receptor inverse agonist counter-screen; HEK293 cAMP-luciferase reporter cells, luminescence, 24 h; 0.13% of 410,000 active; Potency, µM (top dose mostly 38.3 µM), for inactives: top-dose activity change, negative = inhibition, usual class: inhibitors;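 note: loss of luciferase light is scored as toxicity; % is set by controls: 0 for no effect and ±100 for the full control effect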
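A 23 nL compound transfer followed 12 hours of cell culture at 37 deg C; exposure then lasted 24 hr. Luciferase assay detection reagent was dispensed and plates read for luminescence after a 12 min room-temperature wait.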
GLP1R ag – GLP-1 receptor (human) agonism; P43220; HEK293 GLP-1R CRE-luciferase, luminescence, 4-6 h; cells express a hypersensitive GLP-1R form; Potency, µM (top dose mostly 45.6 µM), for the others: at the highest dose activation, hits mostly activators; 0.007% of 380,000 active; note: % of control where 0% means no effect
Target sequence (P43220 whole entry, looked up): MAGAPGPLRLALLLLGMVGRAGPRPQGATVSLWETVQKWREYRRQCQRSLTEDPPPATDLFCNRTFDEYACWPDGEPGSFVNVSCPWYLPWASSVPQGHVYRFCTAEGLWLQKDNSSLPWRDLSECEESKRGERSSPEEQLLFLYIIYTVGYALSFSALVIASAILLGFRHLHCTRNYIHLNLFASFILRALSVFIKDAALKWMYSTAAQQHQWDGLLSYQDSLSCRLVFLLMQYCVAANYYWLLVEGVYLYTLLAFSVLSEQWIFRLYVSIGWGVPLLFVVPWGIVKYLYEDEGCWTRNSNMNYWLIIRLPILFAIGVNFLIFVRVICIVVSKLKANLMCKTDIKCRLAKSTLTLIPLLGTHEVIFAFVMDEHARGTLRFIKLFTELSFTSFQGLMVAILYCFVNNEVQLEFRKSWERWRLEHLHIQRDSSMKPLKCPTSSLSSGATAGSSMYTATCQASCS
VP16 counter – Gal4-VP16 reporter inhibition counter-screen; Drosophila S2 Gal4-VP16 UAS-luciferase, luminescence, 20 h; Potency, µM (doses to about 53.6 µM), for inactives: at the top dose activity, negative = inhibition, actives largely listed as inhibitors; 3.5% of 310,000 active; AID 2546;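 note: Gal4-VP16 expression switched on by copper sulfate through the metallothionein promoter; % is set by controls: 0 for no effect and ±100 for the full control effect; nearly all actives have a fitted effect of over 50% in size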
RORgamma inh – inhibitors of mouse ROR gamma transcriptional activity | Potency, µM (titrated, usually from 53.6 µM), for the others: at the highest dose activity change, negative = inhibition, usual class: inhibitors | P51450 | Drosophila S2 Gal4-RORgamma UAS-luciferase reporter, 20 h | 5.4% of 310,000 active; note: % is set by controls: 0 for no effect and ±100 for the full control effect; nearly all actives have a fitted effect of over 60% in size
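ROR gamma transcriptional activity was tracked as Gal4-UAS luciferase output in stably transfected Drosophila Schneider cells, with compound added 1 hr before 700 uM copper sulfate induction and a 20 hr ambient-temperature incubation.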
GLP-1R inv ag – GLP-1 receptor (human) inverse agonism; P43220; HEK293 GLP-1R CRE-luciferase, luminescence, 24 h; GLP-1R form is constitutively active; Potency, µM (top dose mostly 38.3 µM), for inactives: at the highest dose activity change, negative = inhibition, actives largely listed as inhibitors; 1.6% of 410,000 active; note: % is set by controls: 0 for no effect and ±100 for the full control effect; nearly all actives have a fitted effect of over 55% in size
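HEK293 cells stably co-expressing constitutively active GLP-1R and a cAMP-responsive luciferase reporter were seeded in DMEM with 10% Nu serum, given compounds after 12 h, and incubated 24 h at 37 deg C. Luminescence was then read.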
The depositor's hits bear a star; ? = inconclusive; . = not tested or not shown; [ ] = another dose, or the depositor's remark. Calls come from the whole dose curve; as a rule, active = well fitted curve in the direction sought with a large enough effect; inconclusive = small, poorly fitted or top-dose-only effect, or another doubt; inactive = no such curve, though single readings can be large; an effect the other way counts as inactive or inconclusive. Potency is the fitted concentration of half-maximal effect.

SMILES | GLP1R cytotox | GLP1R ag | VP16 counter | RORgamma inh | GLP-1R inv ag
Cc1cc(C(=O)N/N=C/c2cc(Br)ccc2OC(=O)c2ccc(Br)cc2)n[nH]1 | . | . | 7.08µM* | 8.91µM* | .
COc1ccc(-c2cc3ccccc3n2CC(O)CN2CCN(CCO)CC2)cc1 (centres undefined) | 0.8% | -1.3% | 5.3% | 14.8% | 10µM*
C=CCSc1n[nH]c2nc3c(c(=O)n12)C1(CCCC1)Cc1ccccc1-3 | 28.8% | -4.1% | 11.2µM* | 5.62µM* | -8.2%
CN=C1S/C(=C\c2cc(C)n(-c3ccccc3F)c2C)C(=O)N1C | 8.7% | -3.1% | 17.8µM* | ? | 0.0%
CCC1CN(C(=O)N2CCC(C(=O)NCCc3cc(OC)ccc3OC)CC2)c2ccccc2O1 (centres undefined) | -1.7% | . | . | . | 5.8%
CC(=O)Nc1ncc(Cc2ccc(Cl)cc2Cl)s1 | -38.2% | 17.9% | -2.7% | ? | -26.6%
Fc1ccccc1/C=N/NC(=S)Nc1ccc(Cl)cc1Cl | ? | -5.0% | 1.26µM* | 0.631µM* | -10.8%
Cc1ccccc1C(=O)Nc1ccccc1C(=O)N/N=C\c1ccco1 | -11.9% | -6.7% | ? | 10µM* | 6.8%
C/C(=N\NC(=O)C(=O)Nc1cccc(Cl)c1)c1ccncc1 | 7.5% | -3.9% | 5.62µM* | ? | -26.4%
C(=C\c1ccccc1)/CN1CCN(c2ncnc3c2oc2ccccc23)CC1 | 7.9% | 5.7% | 17.8µM* | ? | ?
O=C(O)C1C2C=CC(C2)C1C(=O)NCc1ccc(Cl)c(Cl)c1 (centres undefined) | -14.1% | 3.0% | 2.1% | 41.9% | 11.2µM*
COc1ccc(Oc2ncc3nc(-c4cccc(C#N)c4)c(=O)n(C)c3n2)cc1 | . | . | 0.4% | -20.1% | .
Cc1cc(C)cc(NC(=O)CSc2nc(=O)[nH]c3c2CCC3)c1 | -5.3% | . | . | . | 6.4%
CC(C)Sc1nnc(NC(=O)CCc2ccccc2)s1 | -6.7% | -1.5% | -19.6% | 11.2% | -18.5%
CSCC[C@H](NC(=O)OC(C)(C)C)c1nnc(SCC(N)=O)o1 | 4.4% | -7.7% | -6.0% | -12.7% | 14.7%
C=CCCN(Cc1ccc(OC)cc1)S(=O)(=O)c1ccccc1Br | . | . | -0.4% | -14.5% | .
Cc1cccnc1NC(=S)Nc1ncccc1C | 11.5% | 0.2% | 1.9% | ? | 19.7%
CC1NC(=S)N(C2CCCCC2)C1=O (centres undefined) | -0.5% | 8.6% | -4.7% | 11.2µM* | 6.6%
CC(C)OC(=O)CCCCCN1C(=O)CSC1=S | -16.7% | 5.7% | -0.2% | -11.8% | ?
CCCn1c(C(C)Nc2nc(-c3ccc(C)cc3)cs2)nc2cc(Cl)c(Cl)cc21 (centres undefined) | 4.3% | 6.9% | -8.5% | 11.2µM* | ?
COc1ccc(NC(=O)CSC2=Nc3ccccc3C3=NC(CCC(=O)NCc4ccco4)C(=O)N23)cc1 (centres undefined) | -10.3% | . | . | . | -24.1%
O=C(N/N=C/C=C/c1ccc(Br)cc1)C(O)c1ccccc1 (centres undefined) | 3.7% | 6.3% | ? | 11.2µM* | 4.6%
C/C(=N\Nc1nccnc1Cl)c1ccc(O)cc1 | ? | 4.9% | 8.0% | 10.8% | -29.1%
C=CCNC(=S)NC(=O)c1oc2ccccc2c1C | -11.7% | -10.1% | ? | 6.31µM* | 8.0%
O=[N+]([O-])c1ccc(O)c(/C=N/NC2=NS(=O)(=O)c3ccccc32)c1 | -11.6% | -0.5% | 1.26µM* | 1.26µM* | -1.9%
SMILES | GLP1R cytotox | GLP1R ag | VP16 counter | RORgamma inh | GLP-1R inv ag
Cc1ccc(CN(C)C(=O)CN2C(=O)NC(c3ccccc3)(c3ccccc3)C2=O)c(C)c1 | -15.1% | -1.2% | . | . | 3.55µM*
CCOC(=O)c1cc(C)n(CC2CCC(C(=O)Nc3ccccc3OC)CC2)c1C (centres undefined) | -10.5% | . | . | . | ?
CCOc1ccc(C(=O)Nc2ccc(NC(=O)c3cccs3)cc2)cc1[N+](=O)[O-] | 14.4%[1.53 µM] | -9.7% | ? | 14.1µM* | 9.1%
CO[C@@H]1COC(=O)C/C=C\[C@@H](C)COC(=O)[C@H](Cc2ccccc2)NC(=O)C/C=C\[C@H]1C | . | . | -7.8%[10 µM] | 10.0%[10 µM] | .
CCc1ccc2c(c1)c(=O)c(S(=O)(=O)c1ccc(F)cc1)cn2CC(=O)Nc1ccc(C)cc1C | 3.0% | 0.6% | . | . | -9.0%
Cc1[nH]c(=O)[nH]c(=O)c1/C=N/NC(=O)[C@H](C)N | -7.0% | -1.0% | ? | 112µM* | -8.7%
CC(=O)c1sc(N/N=C\c2ccccc2O)nc1C | -3.9% | 6.0% | 3.98µM* | 1.41µM* | ?
CCCCN(CCCC)S(=O)(=O)c1ccc(C(=O)Nc2nnc(CSC)o2)cc1 | -13.1% | -7.5% | 0.891µM* | 0.316µM* | -29.0%
CCOc1ccc(C=C2SC(=O)N(CCN)C2=O)cc1 | . | . | -1.8% | 0.631µM* | .
COc1ccc(Oc2ncc3nc(-c4ccccc4)c(=O)n(Cc4cccs4)c3n2)cc1 | . | . | 7.7% | 0.3% | .
COc1ccccc1CNC(=O)c1cccc(NC(=O)N2CCSc3ncccc32)c1 | 2.0% | . | . | . | 4.8%
CCOc1ccc(NC(=O)Cn2c(=O)n(CC3CCC(C(=O)NCCc4ccccc4)CC3)c(=O)c3ccccc32)cc1 (centres undefined) | 0.2% | 0.7% | . | . | -15.3%
Cc1ccc(S(=O)(=O)Oc2ccccc2/C=N/O)cc1 | 6.6% | 6.3% | 8.3% | 6.4% | ?
COc1ccc(CCNC(=O)C(=O)NCC(c2ccco2)S(=O)(=O)c2cccs2)cc1 (centres undefined) | -7.2% | . | . | . | 9.0%
CCC(CNc1cc(OC)cc2cccnc12)NC1CCCCC1 (centres undefined) | ? | 0.0% | ? | 15.8µM* | ?
O=Cc1cc(N=Nc2ccccc2Cl)ccc1O | -20.2% | -4.5% | 6.0% | 11.2µM* | ?
Cc1cc(C)c2nc(N3CCCC(C(=O)NCc4cccc(Cl)c4)C3)sc2c1 (centres undefined) | 3.2% | . | . | . | 21.4%
CCc1ccc(NC(=O)CC2C(=O)N(c3cccc(OC)c3)C(=O)N2Cc2ccco2)cc1 (centres undefined) | -1.9% | . | . | . | -17.1%
COc1cccc(CC(=O)Nc2nc3ccccc3[nH]2)c1 | 6.1% | 8.5% | -27.5%[10 µM] | ? | ?
COc1cc2c(cc1NC(=S)Nc1cccc3ccccc13)oc1ccccc12 | 0.2% | -3.0% | 11.2µM* | 10µM* | ?
Cc1cc(C)c2nc(N(CCCN(C)C)C(=O)c3ccc4c(c3)CCCC4)sc2c1 | ? | -10.3% | . | . | 4.47µM*

Screening results: PubChem BioAssay, National Center for Advancing Translational Sciences (NCATS)
